# In PubChem BioAssay AID686978 (National Center for Advancing Translational Sciences (NCATS), 2013):
# In all, about 420,000 compounds went through this assay and about 64,000 (15%) were called active. Not shown: some 27% with an inconclusive outcome. Only a sample is shown. Unmarked numbers belong to inactive results. Calls come from the whole dose curve; as a rule, active = well fitted inhibition curve with a large enough effect; inconclusive = small, poorly fitted or top-dose-only effect; inactive = flat fitted curve, though single readings scatter.
# Assay: qHTS for Inhibitors of human tyrosyl-DNA phosphodiesterase 1 (TDP1): qHTS in cells in absence of CPT; note: nearly all actives have a fitted effect of over 55% in size
# Settings: DT40 Tdp1-/- hTDP1 cells, no CPT, ATP luminescence, 48 h; activity change, negative = growth inhibition: at 46.2 µM (top of the series)
# How it was run: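 Seeded 400 DT40-hTDP1 cells/well (vehicle DMSO, no 20 nM CPT); pinned compounds; ≥48 hr at 37 °C; CellTiter-Glo luminescence as viability measure.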
# % is set by controls: 0 for no effect and ±100 for the full control effect; potency is the fitted concentration of half-maximal effect.
SMILES,"activity change, negative = growth inhibition [%]",Potency
CCn1cc(NC(=O)Nc2ccc(OC)c(OC)c2)c(C(N)=O)n1,-6.75,–
O=c1[nH]nc(CSCc2ccccc2Cl)[nH]1,0.525,–
COc1ccccc1OCCC(=O)OCC(=O)NCc1ccccc1,-7.82,–
C=CCOC(=O)C1=C[C@@H](c2ccc3c(c2)OCO3)C[C@@H](OCCCCO)O1,-79.5,–
CN1CCN(NC(=O)Nc2ccc(Br)cc2)CC1,8.78,–
NC(=O)c1nnsc1-c1ccc(-c2snnc2C(N)=O)cc1,1.83,–
Cc1ccc(OCCCC(=O)Nc2ccc(S(=O)(=O)Nc3cc(C)nc(C)n3)cc2)cc1,-6,–
O=C(c1ccc(Br)o1)N1CCN(CCOc2ccccc2)CC1,-31,–
COc1ncnc2c1N=C1CC(C)(C)CC(N)=C1S2,-20,–
CN(c1ccccc1)S(=O)(=O)c1ccc(Cl)c(C(=O)OCC(=O)N2CCOCC2)c1,10.2,–
CCC(=O)/C(=C(/O)c1ccccc1)c1nc2ccccc2[nH]1,-0.407,–
CC(=O)c1ccc(NC(c2ccc(F)cc2)c2nnc(-c3ccccc3)o2)cc1 (configuration not stated),–,8.2 µM (active)
COc1ccc(S(=O)(=O)N(C)C[C@@H]2Oc3ccc(NS(=O)(=O)c4cn(C)cn4)cc3C(=O)N([C@@H](C)CO)C[C@@H]2C)cc1,2.75,–
CCOC(=O)C(=O)Nc1nc(-c2ccccc2)c(CC)s1,8.26,–
Cc1cc(C)c2c(-n3cccc3)c(C(=O)NNS(=O)(=O)c3ccc(F)cc3)sc2n1,3.21,–
O=C(CN1C(=O)NC2(CCCC2)C1=O)NCC1CCCO1 (configuration not stated),5.83,–
O=C1OC[C@@H]2CCCN2C(=O)[C@H](CC(=O)N(CCO)Cc2ccccc2)C/C=C\CC[C@@H]1Cc1ccc(F)cc1,–,18.4 µM (active)
Cc1ccc(C(=O)O)cc1NC(=O)c1ccc(Cn2nc(C)c(Cl)c2C)o1,1.5,–
CCNC(=S)NNC(=O)C1CCN(Cc2ccccc2)CC1,-8.75,–
Cc1cc(C)n(CCNC(=O)CC2C(=O)NCCN2Cc2ccc(C)o2)n1 (configuration not stated),9.42,–
COc1ccc(CNC(=O)COc2ccccc2C(=O)c2cnn(-c3ccccc3)c2)cc1OC,–,14.6 µM (active)
CCc1cccc(NC(=O)C2CCCN(S(=O)(=O)c3ccc4[nH]c(=O)ccc4c3)C2)c1 (configuration not stated),-3.92,–
COCCCNC(=O)/C(C#N)=C/c1c(N2CCCCCC2)nc2ccccn2c1=O,-24.2,–
NC(=O)CSc1nnc(-c2cccc(S(=O)(=O)N3CCOCC3)c2)o1,-10.2,–

SMILES,"activity change, negative = growth inhibition [%]",Potency
Cc1ccc(N2CCN(/N=C/c3cccs3)CC2)cc1,-15.1,–
COc1ccc(OCCCCN2CCC(C)CC2)cc1,-0.61,–
Cc1ccc(F)c(NC(=O)CCOc2ccccc2C)c1,-6.79,–
COc1cccc(C(O)c2nc3ccccc3n2C)c1 (configuration not stated),-9.21,–
CCc1cc(=O)oc2c(C)c(OCC(=O)N3CC[C@@]4(O)CCCC[C@H]4C3)ccc12,-24.2,–
CCOC(=O)N1CCN(CC(=O)c2c(C)[nH]c3ccccc23)CC1,–,18.4 µM (active)
Cc1cc(Cl)c(S(=O)(=O)NCCC(=O)O)cc1OCC(N)=O,-5.51,–
Cc1ccc(C(=O)NC(C)c2ccccc2)cc1Br (configuration not stated),-22.9,–
COC(=O)CCc1sc(Nc2ccc(Br)cc2)nc1-c1ccc(OC)cc1,–,13 µM (active)
CN1CC(O)c2cc(N=NC(N)=O)c(O)cc21 (configuration not stated),-2.16,–
CCOc1ccc(C(=O)Nc2cccc(SC)c2)cc1,–,9.2 µM (active)
Cc1c(Cl)cccc1NC(=O)CC1SC(=NCC2CCCO2)NC1=O (configuration not stated),-9.62,–
CCOc1ccc(NC(=O)CSc2c3c(nc4ccccc24)CCCC3)cc1,–,16.4 µM (active)
COc1ccccc1NS(=O)(=O)c1ccc(C)c(C(=O)NNC(=O)c2csc(N3CCOCC3)n2)c1,0.22,–
Cc1ccc(S(=O)(=O)N2CC(=O)Nc3ccccc32)cc1C,-3.91,–
CCOC(=O)CSc1nnc(NC(=O)c2cccc(S(=O)(=O)N3CCCCC3)c2)s1,-1.98,–
COc1ccc2oc(C(=O)NCc3ccco3)c(C)c2c1,20.9,–
COc1ccc(C(CCNCc2ccccc2F)c2ccc(F)cc2)cc1 (configuration not stated),–,13 µM (active)
N#Cc1cc([N+](=O)[O-])ccc1NCC1CCCO1 (configuration not stated),-0.195,–
O=C(CS(=O)(=O)Cc1ccccc1)NCC1CCCO1 (configuration not stated),-15,–
Cc1cc2nc(-c3ccc(Cl)cc3)c(Cc3cccc(F)c3)n2c(C)c1Br,–,23.1 µM (active)
S=c1[nH]nc(CSCc2ccc(Cl)cc2Cl)n1-c1ccccc1,–,15.8 µM (active)
Cc1nc2ccccc2c(-c2ccccc2)c1C(=O)c1ccccc1,-15.8,–
CC1C/C(=N/NC(=O)c2cccs2)CC(C)(C)C1 (configuration not stated),2.47,–

SMILES,"activity change, negative = growth inhibition [%]",Potency
COc1cc(C(=O)NCC2(c3ccccc3)CCCC2)ccc1OC(C)C,–,10.3 µM (active)
Cc1ccc(NC(=O)COC(=O)CNC(=O)c2ccc(Cl)cc2Cl)cc1S(=O)(=O)N1CCOCC1,1.87,–
CC1=C(C(=O)OC2CCCCC2)C(c2cccnc2)n2ncnc2N1 (configuration not stated),–,20.6 µM (active)
CCCNC(=O)NC(=O)COC(=O)CC(NC(N)=O)c1ccc(Cl)cc1 (configuration not stated),-0.325,–
O=C(N/N=C/c1ccoc1)c1ccc(Cl)cc1Cl,13.7,–
O=C(c1ccccc1)c1ccc2nc(N3CCCCC3)c3nncn3c2c1,–,13 µM (active)
CCS(=O)(=O)N1Cc2ccccc2CC1C(=O)Nc1ccc(OC)cc1OC (configuration not stated),-20.6,–
NC(=O)c1c(NC(=O)c2ccccc2)sc2c1CCCC2,-1.15,–
O=S(=O)(O)CCN1CCOCC1,-6.34,–
CC(C)[C@H]1CC[C@@H](C)C[C@H]1O,0.0485,–
CCN1/C(=C/c2ccc3ccc(C)cc3[n+]2CC)Sc2ccccc21,–,2.06 µM (active)
Cc1cccc2cc(CN(Cc3ccc4c(c3)OCO4)Cc3nnnn3C3CCCC3)c(=O)[nH]c12,–,16.4 µM (active)
Cc1ccc(NCc2n[nH]c(=S)n2-c2ccccc2)cc1Cl,-9.32,–
CCn1c(COc2cccc(OC)c2)nnc1SCC(=O)N1CCOCC1,11.3,–
COc1cc(OC)cc(-c2sc3ccc(OC)cc3c2-c2ccc3cc[nH]c3c2)c1,-9.7,–
Cc1ccc(C(=O)NC(=S)Nc2ccccc2C)cc1,-18.2,–
O=c1cc(CSc2ccc(Cl)cc2)nc(N2CCOCC2)[nH]1,-8.75,–
Cc1nc(C)c(-c2csc(NCCc3ccccc3)n2)s1,–,13 µM (active)
O=S(=O)(Cc1cc(Sc2ccccc2)nc(-c2ccccc2)n1)c1ccccc1,–,23.1 µM (active)
COc1cccc2c(O)cc(=O)n(C)c12,-27.5,–
COc1ccc(CN2CCCC(C(=O)N3CCCCC3)C2)cc1 (configuration not stated),-15.9,–
O=C(Cn1cnc2cc([N+](=O)[O-])ccc2c1=O)NC(=O)NCc1ccccc1,0.964,–
Cc1ccc(C(=O)N/C(=C/c2cccs2)C(=O)NCC2CCCO2)cc1 (configuration not stated),-6.29,–
Cc1cc(Br)ccc1SCC(=O)OCC(=O)NCc1ccc2c(c1)OCO2,6.68,–
